Most compounds without a hit are left out; they make up all but 1.2% or so of the library.
GSH bead fluor – compound fluorescence on glutathione beads, profiling panel, artefact control, biophysical, 488/530 nm, flow cytometry. AID 1776, 2009. hit rate 0.25% among 190,000. fluorescence (KMESF) at 10 µM. GSH beads flow cytometry, compound fluorescence 488/530 nm; stronger effect = higher value; in the data active = fluorescence above about 89;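 also: glutathione beads carrying GST-tagged Bcl family fusion proteins plus one bare bead set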
RGS8-Gao – RGS8-Galphao binding modulators, primary screen, biochemical, multiplexed bead flow cytometry. Guanine nucleotide-binding protein G(o) subunit alpha (Homo sapiens), P09471. actives lie on both sides. response (percent of control binding), % at 10 µM. hit rate 0.34% among 220,000; in the data active = response below about 60% or above about 140%; inactive = in between;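 also: Galphao activated as the GDP aluminium fluoride complex binding bead-coupled RGS8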
Avidin bead fluor – green autofluorescence of compounds with avidin beads – biophysical, 488/530 nm, flow cytometry, artefact control, profiling panel; compound fluorescence 488/530 nm; stronger effect = higher value; fluorescence (KMESF) at 10 µM; hit rate 0.38% among 220,000; AID 1775, 2009; in the data active = fluorescence above about 47
RGS7-Gao reg – RGS7-Galphao binding modulators, primary screen, biochemical, multiplexed bead flow cytometry; hit rate 0.35% among 220,000; Guanine nucleotide-binding protein G(o) subunit alpha (Homo sapiens), P09471; actives lie on both sides; binding response (% of control), % at 10 µM; AID 1439, 2008; in the data active = binding response below about 49% or above about 150%; inconclusive = no clear call, values can overlap the other calls; inactive = in between;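 also: fluorescent Galphao held in activated GDP-AlF4 state binding bead-coupled RGS7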
RGS16-Gao – modulators of RGS16 binding to Galphao, primary screen, biochemical, human proteins, multiplexed bead flow cytometry; Regulator of G-protein signaling 16 (Homo sapiens) + Guanine nucleotide-binding protein …; bead-based flow cytometry RGS16-Galphao binding, fluorescence; actives lie on both sides; binding response (% of control), % at 10 µM; hit rate 0.38% among 220,000;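 also: Galphao activated by GDP with aluminum fluoride before binding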
Target sequence (O15492 whole entry, looked up): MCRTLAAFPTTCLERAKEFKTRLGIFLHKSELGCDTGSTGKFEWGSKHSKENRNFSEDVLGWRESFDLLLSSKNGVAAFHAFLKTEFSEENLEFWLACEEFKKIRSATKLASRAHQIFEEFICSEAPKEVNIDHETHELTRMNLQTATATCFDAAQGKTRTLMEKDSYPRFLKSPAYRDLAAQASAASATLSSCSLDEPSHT
Target sequence (P09471 whole entry, looked up): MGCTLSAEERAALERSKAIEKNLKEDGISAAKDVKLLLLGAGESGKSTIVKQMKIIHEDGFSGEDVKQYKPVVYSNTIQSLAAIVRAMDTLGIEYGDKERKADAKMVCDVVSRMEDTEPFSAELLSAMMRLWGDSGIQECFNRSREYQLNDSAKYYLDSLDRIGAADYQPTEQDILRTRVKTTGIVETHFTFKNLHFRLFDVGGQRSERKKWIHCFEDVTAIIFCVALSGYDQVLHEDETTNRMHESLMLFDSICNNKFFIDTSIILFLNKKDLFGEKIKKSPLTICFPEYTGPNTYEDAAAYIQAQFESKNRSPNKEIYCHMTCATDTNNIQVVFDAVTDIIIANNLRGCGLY
RGS4-Gao reg – modulators of RGS4 binding to Galphao, primary screen, biochemical, multiplexed bead flow cytometry | Guanine nucleotide-binding protein G(o) subunit alpha (Homo sapiens), P09471 | actives lie on both sides | binding response (% of control), % at 10 µM | hit rate 0.33% among 220,000 | AID 1415, 2008; in the data active = binding response below about 49% or above about 150%; inactive = in between;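 also: fluorescent Galphao activated with aluminum fluoride binding bead-coupled RGS4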
RGS4-Gao HTS – modulators of RGS–Galpha-o binding, primary screen, biochemical, multiplexed beads, flow cytometry, RGS4/7/8/16/19 | shares compounds with RGS16-Gao | multiplexed bead flow cytometry | RGS4–Galpha-o binding response, % at 10 µM | hit rate 99% among 1,600;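 also: fluorescently labeled Galpha-o bound to GDP with aluminium fluoride binding biotinylated RGS beads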
Biotin-avidin – disruption of biotin probe capture by avidin, counter-screen for RGS protein interaction modulators, biochemical, flow cytometry, bead-based; shares compounds with RGS16-Gao; streptavidin beads, fluorescein-biotin binding; inhibition, % at 10 µM; 1,700 tested, under 10 active; AID 1783, 2009;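 active = inhibition above 50%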;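 also: median green fluorescence of gated singlet beads compared with DMSO control wells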
RGS8-Gao confirm – RGS8-Galphao binding modulators, confirmation, biochemical, multiplexed bead flow cytometry, single concentration; AID 1836, 2009; bead-based flow cytometry RGS8-Galphao binding, fluorescence; actives lie on both sides; binding response (% of control), % at 10 µM; hit rate 3% among 1,700; shares compounds with RGS16-Gao; in the data active = binding response below about 72% or above about 130%; inactive = in between;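 also: Galphao activated as GDP AlF4 complex before binding bead RGS8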
RGS7-Gao single – RGS7-Galphao binding modulators, confirmation, biochemical, multiplexed bead flow cytometry, single concentration; shares compounds with RGS16-Gao; bead-based flow cytometry RGS7-Galphao binding; actives lie on both sides; response (percent of control binding), % at 10 µM; hit rate 7.8% among 1,700; AID 1837, 2009; in the data active = response below about 75% or above about 130%; inactive = in between;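 also: fluorescent Galphao activated with GDP and aluminum fluoride binding bead-coupled RGS7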
RGS16-Gao single – modulators of RGS16-Galphao protein binding, confirmation, biochemical, single concentration, multiplexed bead flow cytometry; AID 1838, 2009; response (% of control binding), % at 10 µM; bead-based flow cytometry; actives lie on both sides; shares compounds with RGS16-Gao; hit rate 4% among 1,700; in the data active = response below about 74% or above about 130%; inactive = in between;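 also: Galphao activated as the GDP aluminium fluoride complex binding bead-coupled RGS16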
RGS4-Gao confirm – modulators of RGS4-Galphao protein binding, confirmation, biochemical, single concentration, multiplexed bead flow cytometry; AID 1840, 2009; actives lie on both sides; hit rate 4% among 1,700; shares compounds with RGS16-Gao; binding response (% of control), % at 10 µM; in the data active = binding response below about 74% or above about 130%; inactive = in between
RGS19-Gao conf – regulators of RGS19-Galphao binding, confirmation, biochemical, single point, multiplexed bead flow cytometry; bead-based flow cytometry RGS19-Galphao binding; actives lie on both sides; shares compounds with RGS16-Gao; response (percent of control binding), % at 10 µM; AID 1841, 2009; hit rate 5% among 1,700; in the data active = response below about 50% or above about 160%; inactive = in between
Large screens that a line does not name were inactive (follow-up assays come after a bar, where shown); [ ] = another dose, or the depositor's remark. Unless noted, no rule for the calls is given here.

COc1ccc(S(=O)(=O)N(C)C)cc1NCC(=O)Nc1cccc(C#N)c1	none
COc1ccccc1N(Cc1cc(=O)[nH]c2ccccc12)C(=O)c1ccccc1	RGS7-Gao reg inconclusive (no result: GSH bead fluor)
N#C/C(=C1\CCCN1)c1nc2ccccc2c(=O)[nH]1	none
CCN(CC)S(=O)(=O)c1ccc(C(=O)N(c2ccc(C)cc2)C2C=CS(=O)(=O)C2)cc1 (stereo not given)	RGS7-Gao reg inconclusive
Cn1c(=O)c2c(nc(OCC3COC(C)(C)O3)n2Cc2ccccc2F)n(C)c1=O (stereo not given)	RGS8-Gao 145[activator], RGS7-Gao reg 164[activator], RGS4-Gao reg 165[activator] | Biotin-avidin inactive | RGS8-Gao confirm inactive | RGS7-Gao single inactive | RGS16-Gao single inactive | RGS4-Gao confirm inactive | RGS19-Gao conf inactive
O=C(c1ccco1)N1CCN(c2ccc([N+](=O)[O-])c(N3CCOCC3)c2)CC1	RGS8-Gao 51.3, RGS7-Gao reg 30.9, RGS4-Gao reg 42.8 | Biotin-avidin inactive | RGS8-Gao confirm inactive | RGS7-Gao single 61.0 | RGS16-Gao single inactive | RGS4-Gao confirm inactive | RGS19-Gao conf inactive
COc1ccccc1OCc1nc(C#N)c(N2CCCC2)o1	RGS8-Gao 16, RGS7-Gao reg 13, RGS4-Gao reg 22 | Biotin-avidin inactive | RGS8-Gao confirm inactive | RGS7-Gao single inactive | RGS16-Gao single inactive | RGS4-Gao confirm inactive | RGS19-Gao conf inactive
CCn1nc([N+](=O)[O-])c2c(-c3nc4ccccc4o3)c(N)n(CCCOC)c2c1=O	none
CCOC(=O)c1c(C)n(C)c2ccc(O)c(CN3CCN(C)CC3)c12	RGS8-Gao 150[activator] | RGS4-Gao HTS 131 | Biotin-avidin inactive | RGS8-Gao confirm inactive | RGS7-Gao single inactive | RGS16-Gao single inactive | RGS4-Gao confirm inactive | RGS19-Gao conf inactive
O=C(O)CN1C(=O)c2ccc(Oc3ccc4c(c3)C(=O)N(CC(=O)O)C4=O)cc2C1=O	RGS7-Gao reg inconclusive (no result: GSH bead fluor)

Compound activity as filed in PubChem BioAssay.
